PI5P4Ka inh – inhibitors of human PI5P4K alpha; P48426; PI5P4Kalpha enzyme, ADP-Glo luminescence, 60 min; hits give low values; 330,000 compounds, 1.2% hits; AID 652105; max response, %; active = max response of -50% or lower; inconclusive = between -30% and -50%; inactive = -30% or higher; also: value at the top dose of about 77 µM; % is scaled to controls: 0 for no effect and ±100 for the full control effect
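Enzyme plus substrate dispensed, test compounds pinned in, then ATP (5 microM final) added. After 60 min at RT, ADP-Glo reagent 1 for 45 min and reagent 2 for 30 min preceded luminescence imaging.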
PLK1 PBD block – PLK1 (human) polo-box domain binding inhibition. Plk1 PBD binding of FITC phosphopeptide, fluorescence polarization. P53350. 360,000 compounds, 2.8% hits. Potency, µM, for the others: max response, negative = inhibition, hits mostly inhibitors; also: potency is read from the fitted curve at half-maximal effect; series mostly up to about 57 µM; % is scaled to controls: 0 for no effect and ±100 for the full control effect; nearly all actives have a fitted effect of over 65% in size
WRN inhibitor – blocks human WRN helicase. Q14191. WRN helicase unwinding, fluorescent forked duplex, kinetic. Potency, µM (highest dose often 114 µM), for inactives: at the top dose activity change, negative = inhibition, most hits filed as inhibitors. 360,000 compounds, 0.46% hits; also: potency is read from the fitted curve at half-maximal effect; % is scaled to controls: 0 for no effect and ±100 for the full control effect; nearly all actives have a fitted effect of over 55% in size
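WRN at 20 nM final was preincubated with compound for 15 min at room temperature; reaction started with 100 nM forked duplex oligonucleotide carrying fluorophore and quencher plus 2 mM ATP (final). Unwinding followed kinetically by red fluorescence (ex 525/em 598 nm).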
TCR act – T cell receptor activation; primary human leukocytes, anti-CD3, IL-2 HTRF, 48 h; Potency, µM (titrated, usually from 9.22 µM), for inactives: at the top dose activation of IL-2 secretion, usual class: activators; 330,000 tested, under 10 active; also: % of control where 0% means no effect
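Activity was scored as IL-2 release from primary human leukocytes given only a TCR signal (a-CD3 beads) plus compound for 48 hr. Detection used a two-antibody HTRF format read at 665nm.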
FEN1 inhibitor – inhibitors of human flap endonuclease 1 | P39748 | Recombinant FEN1 flap cleavage, fluorescence, 15 min | Potency, µM (highest dose often 114 µM), without a hit: at the top dose activity change, negative = inhibition, hits mostly inhibitors | 390,000 compounds, 0.35% hits; also: potency is read from the fitted curve at half-maximal effect; % is scaled to controls: 0 for no effect and ±100 for the full control effect; nearly all actives have a fitted effect of over 65% in size
Target sequence (P39748 whole entry, looked up): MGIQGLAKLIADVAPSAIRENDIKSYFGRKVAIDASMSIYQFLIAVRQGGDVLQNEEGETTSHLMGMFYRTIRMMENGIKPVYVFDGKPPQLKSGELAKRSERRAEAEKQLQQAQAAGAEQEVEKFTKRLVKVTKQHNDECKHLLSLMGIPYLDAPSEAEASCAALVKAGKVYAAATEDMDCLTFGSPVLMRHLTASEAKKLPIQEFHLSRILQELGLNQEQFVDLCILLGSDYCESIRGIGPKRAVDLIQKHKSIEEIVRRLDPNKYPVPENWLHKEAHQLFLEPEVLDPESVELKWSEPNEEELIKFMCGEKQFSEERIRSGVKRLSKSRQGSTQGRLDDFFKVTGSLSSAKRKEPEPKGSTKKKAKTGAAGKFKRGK
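Compounds are tested as a concentration series against 10 nM FEN1; after a 15 min room-temperature preincubation, 50 nM substrate starts cleavage, with plate reads at 0 and 15 min. Normalized responses are fitted by a Hill equation.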
VDR inh – blocks the human vitamin D receptor; P11473; VDR-SRC2-3 peptide fluorescence polarization, 2 h; Potency, µM, without a hit: max response, negative = inhibition, usual class: inhibitors; 400,000 compounds, 0.93% hits; also: potency is read from the fitted curve at half-maximal effect; % is scaled to controls: 0 for no effect and ±100 for the full control effect
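Measured by FP: displacement of SRC2-3 coactivator peptide from VDR by library compounds, following a two-hour ambient incubation.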
The depositor's hits bear a star; ? = inconclusive; . = not tested or not shown; ! = not active in a repeat; [ ] = dose if it differs, or a comment. Rows were chosen to be rich in hits. Some 3.7% of all compounds tested hit in one or more screens of this group. Unless noted, calls follow the shape of the dose curve; as a rule, active = well fitted curve in the direction sought with a large enough effect; inconclusive = small, poorly fitted or top-dose-only effect, or another doubt; inactive = no such curve, though single readings can be large; an effect the other way counts as inactive or inconclusive.

SMILES	PI5P4Ka inh	PLK1 PBD block	WRN inhibitor	TCR act	FEN1 inhibitor	VDR inh
O=C(NCCS(=O)(=O)N1CCN(c2ccccc2F)CC1)C1CC(=O)N(c2ccccc2)C1 (stereo unspecified)	3	-4%	-1%	5%	-4%	6%
COc1ccccc1Nc1nn2c(=O)c3ccc(C(=O)NCCc4ccccc4)cc3nc2s1	.	.	.	.	-7%	10%
Cc1ccc(Nc2nnc(SCC(O)=C(C#N)c3nc4ccccc4[nH]3)s2)c(C)c1	?	-25%	-8%[11.6 µM]	8%	-24%	8%
CC(=O)Nc1ccc(SCc2c(C)noc2C)cc1	-4	21µM*	3%	2%	14%	-12%
N=C(N)S/C=C\C(=O)O	.	.	.	.	.	28µM*
CCCCSc1ncc(C(=O)OCC)c(N)n1	-18	9.5µM*	-1%	-1%[46.1 µM]	-2%	-25%
O=Cc1cn(CC(=O)N2CCCc3ccccc32)c2ccccc12	-69*	2.7µM*	?	2%[46.1 µM]	8%	-13%
CCOC(=O)[C@]12CCC=C1N(Cc1ccccc1)C(=O)[C@H](CC(=O)NCc1ccc(C)o1)C2	-19	-28%	-9%	.	.	.
COc1ccc(S(=O)(=O)N2CCC(C(=O)N3CCCCCC3)CC2)cc1	-24	11µM*	3%	3%	-8%	-10%
Cc1ccc(-c2nn(CCC(=O)O)cc2/C=C\C(=O)c2ccc(Br)cc2)cc1	-23	38µM*	?	-3%	-2%	35µM*
Cc1cc(NC(=O)CCCS(=O)(=O)c2nc(-c3cccs3)cc(C(F)(F)F)n2)no1	-6	?	-9%	-1%	2%	18µM*
CN1CCc2nc(SCC(=O)Nc3cccc(F)c3)c(C#N)c(-c3cccs3)c2C1	.	?	-19%	-2%	-9%	?
Cn1nnnc1SCC(=O)N1CCc2ccccc21	-1	-16%	4%	0%	-9%	12%
O=C1C=CC(=O)c2c(O)c(Cl)c(Cl)c(O)c21	.	.	.	.	.	4.5µM*
O=c1c2oc3ccccc3c2n(Cc2ccccc2Cl)c(=O)n1Cc1ccco1	.	.	.	.	1%	15%
CCc1cccc(C)c1NC(=O)Cn1ncc2c3ccccc3n(Cc3ccccc3)c2c1=O	.	.	.	.	-1%	9%
COC(=O)N[C@H](C[N+](=O)[O-])c1cccc(C)c1	.	.	.	.	.	-1%
Cc1nc2cccnc2n1-c1cccc(C(=O)N2CCN(c3ccc(Cl)cc3)CC2)c1	.	.	.	.	-10%	-1%
COc1ccc2c(c1)Cc1sc(NC(=O)c3ccccc3C)nc1-2	.	.	.	.	?	25µM*
CCSc1nnc(-c2sc3nnc(-c4ccccc4)c(-c4ccccc4)c3c2N)o1	-3	15µM*	1%	-9%	2%	20%
Cc1cc(C)nc(N/N=C/c2sccc2C)n1	-53*	19µM*	-7%	0%	-4%	?
S=C(NC1CCCCC1)c1ccc2c(c1)OCO2	.	19µM*	3%	3%	-8%	-19%
C=CCNC(=S)Nc1sc2c(c1C(N)=O)CCCC2	?	13µM*	-20%	-10%	1%	?
O=S1(=O)CC(N2CCSCC2)CN1Cc1cn(Cc2ccc(Cl)cc2)nn1 (stereo unspecified)	-2	-7%	-14%	.	.	.
COc1cccc(C(=O)NC2CCN(CC(=O)Nc3nccs3)CC2)c1	-4	24µM*	7%	.	-9%	-4%
SMILES	PI5P4Ka inh	PLK1 PBD block	WRN inhibitor	TCR act	FEN1 inhibitor	VDR inh
CCOC(=O)C1=C(O)/C(=C/c2ccc(-c3ccccc3C(=O)O)o2)SC1=Nc1ccc(C)cc1	-99*	?	?	-5%	40µM*	79µM*
CC1CCN(S(=O)(=O)c2ccc3c(ccc(=O)n3CC(=O)NCc3ccccc3Cl)c2)CC1	.	.	.	.	9%	2%
Cc1nn(CC(O)CN2c3ccccc3Sc3ccccc32)c(C)c1Br (stereo unspecified)	7	3.8µM*	1%	8%	-18%	?
CCCOC(=O)c1c(NC(=O)C(C)Sc2nc(-c3ccccc3)cc(C(F)(F)F)n2)sc(C(=O)N(C)C)c1C (stereo unspecified)	.	.	.	.	-7%	?
CCc1ccc(S(=O)(=O)c2nnn3c2nc(Nc2ccc(C)c(Cl)c2)c2sccc23)cc1	.	.	.	.	-2%	4%
CC(C)=NNc1cnnc2ccc([N+](=O)[O-])cc12	-69*	-11%	-11%[57.1 µM]	.	.	.
COc1ccccc1CN1CC(C(=O)NCCCc2ccc(F)cc2)CCC1=O (stereo unspecified)	-1	-4%	-8%	-2%	18%	18%
O=C1NCCN1CCNc1nc(NCC2CC2)nc2cc(-c3ccccc3)sc12	?	-6%	6%	.	.	.
CCCN(C(=O)Cn1c(=O)oc2cc(Cl)ccc21)c1ccc(C(C)C)cc1	.	.	.	.	3%	0%
CC/C=C\C/C=C\C/C=C\C/C=C\C/C=C\CCCC(=O)O	.	.	.	.	.	40µM*!
COc1ccc(CNc2cc(-c3cccnc3)ncn2)c(OC)c1	.	.	.	.	.	32µM*
C[C@H](NC(N)=O)C(=O)Nc1ccc(N2CCOCC2)c(S(=O)(=O)Nc2ccc(Cl)cc2)c1	?	2.7µM*	7%	-2%	?	?
O=C(Nc1ccc(S(=O)(=O)Nc2nccs2)cc1)c1ccc(F)c(S(=O)(=O)N2CCOCC2)c1	-16	8%	-8%	-4%	6%	7%
CN1CCN(c2ncc3nc(-c4ccc(F)cc4)c(=O)n(C4CC4)c3n2)CC1	.	.	.	.	.	-24%
Cc1ccccc1OCCn1c(=N)n(C(C)C)c2ccccc21	.	.	.	.	-1%	4%
COC1=CC(=O)C(C(=O)c2ccccc2)=CC1=O	.	.	.	.	.	32µM*
Cc1nc(N)ncc1Sc1ccccc1	-6	5%	-13%	-7%	1%	9%
CC(C)(C)NC(=O)C(c1c[nH]c2ccccc12)N(C(=O)Cn1nnc(-c2ccc(F)cc2)n1)c1cccc(O)c1 (stereo unspecified)	-21	27µM*	-24%	0%[46.1 µM]	-3%	?
COc1ccc(NC(=S)NNc2ccc(S(=O)(=O)Nc3ccccc3C(=O)O)cc2[N+](=O)[O-])cc1	-71*	8.4µM*	-10%[11.6 µM]	5%	?	-3%
CC1(C(=O)NS(=O)(=O)c2ccc3ccccc3c2)CCN1C(=O)Cc1ccc(-c2ccccc2)cc1 (stereo unspecified)	6	42µM*	-3%	.	.	.
COc1ccc(-c2cc(C(=O)N/N=C/c3ccc(OC)c(COCC(F)(F)C(F)F)c3)c3ccccc3n2)c(OC)c1	-30	3µM*	-3%	-9%	9%	-17%
CCC(=O)N1CCc2cc(Br)cc(S(=O)(=O)N3CCCC(C(=O)Nc4ccc(C(C)C)cc4)C3)c21 (stereo unspecified)	.	.	.	.	-11%	3%
FC(F)(F)c1nnc(-c2ccccc2)nc1Sc1ccc(Cl)cc1	2	-30%	-5%	-2%	-7%	71µM*
COc1cc2c(C#N)c(N3CCCC3)nc(N)c2c(N)n1	-22	-11%	?	3%	?	28µM*!

Screening results: PubChem BioAssay, National Center for Advancing Translational Sciences (NCATS)
